The values below come from PubChem BioAssay.

Assay [1] has as its system Human papillomavirus type 1a protein E7 (residues 44-93). The assay can be described thus: small molecules binding HPV E7 44-93 – biochemical, small-molecule microarray, residues 44-93, 635 nm fluorescence, primary screen (AID 1108).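 Note: E7 fragment applied at 1 µg/mL in TBST for 1 h at 4 C; score combines spot fluorescence with its signal to noise ratio.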 Particulars: fluorescence 635 nm, higher = more signal.
A short description of assay [2]: hepatitis C replication reporter changes, two-sided – Huh7 cells, luciferase reporter, HCV replication inhibitor project, primary screen (AID 1109).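 Note: huh7 hepatoma cells harbouring a luciferase neomycin HCV replicon reporter; luciferase luminescence as measure of HCV replicon replication; test concentration not given here.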 The conditions noted are these: Huh7 HCV replicon luciferase reporter, 48 h; higher = more signal. (In general: Reporter assays use an easily measured gene product as a stand-in for the process of interest.)
Assay [3] deals with Left-right determination factor 2 (Homo sapiens) (UniProt O00292). The assay can be described thus: small molecules binding LEFTY2 protein – biochemical, small-molecule microarray, 635 nm fluorescence scan, primary screen (AID 1110). Particulars: higher = more signal.
Chain of Left-right determination factor 2 (Homo sapiens) (O00292 whole entry, looked up): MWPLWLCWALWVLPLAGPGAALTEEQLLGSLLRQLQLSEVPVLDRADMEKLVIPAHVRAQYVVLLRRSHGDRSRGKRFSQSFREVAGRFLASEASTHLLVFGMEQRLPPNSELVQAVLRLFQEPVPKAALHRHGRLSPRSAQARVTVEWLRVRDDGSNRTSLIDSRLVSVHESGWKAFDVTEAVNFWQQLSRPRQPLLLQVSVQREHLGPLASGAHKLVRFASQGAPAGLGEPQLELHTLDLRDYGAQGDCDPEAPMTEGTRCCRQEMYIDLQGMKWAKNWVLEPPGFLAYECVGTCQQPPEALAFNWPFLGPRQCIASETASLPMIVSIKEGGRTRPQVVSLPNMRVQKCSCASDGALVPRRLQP
Assay [4] has as its target Calmodulin-1 (Homo sapiens) (UniProt P0DP23). The experiment in a line: small molecules binding calmodulin-1 with EGTA – biochemical, small-molecule microarray, Cy5-labelled CALM1, profiling panel (AID 1111).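 Note: labelled calmodulin applied in Tris saline Tween buffer holding calcium plus EGTA and DTT.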 The conditions noted are these: Cy5-CALM1 binding fluorescence, higher = more signal.
The target is the same in assay [5]. The experiment in a line: small molecules binding Ca-loaded calmodulin-1 – biochemical, small-molecule microarray, Cy5-labelled CALM1, plus calcium, artefact control for SMM control-protein annotation, profiling panel (AID 1112).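 Note: score merges spot fluorescence with signal to noise from triplicate slides.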 The conditions noted are these: Cy5-CALM1 binding fluorescence, higher = more signal.
Assay [6] is described as follows: probe aWnt5a binding to arrayed compounds – biochemical, biotinylated probe, 635/667 nm fluorescence, primary screen (AID 1113).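 Note: score merges 667 nm fluorescence intensity with signal-to-noise per printed feature.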 Particulars: small-molecule microarray, higher = more signal.
The nature of assay [7]: probe aShh binding to arrayed compounds – biochemical, biotinylated probe, 635/667 nm fluorescence, primary screen (AID 1114).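 Note: probe is biotin-labelled aShh protein from a stem cell growth factor screen; measures binding of labelled protein to compounds printed on the slide; score merges feature fluorescence at 667 nm with signal-to-noise.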 Particulars: small-molecule microarray, higher = more signal.
Assay [8] is described as follows: probe aNog binding to arrayed compounds – biochemical, biotinylated probe, 635/667 nm fluorescence, primary screen (AID 1115).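 Note: probe is biotinylated aNog protein used at 0.15 µg/mL for 1 h at 4 C; z-score combines 667 nm fluorescence of each spot with its signal to noise.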 Particulars: small-molecule microarray, higher = more signal.
For assay [9], the target named is Torsin-1A-interacting protein 1 (Homo sapiens) (UniProt Q5JTV8). The assay can be described thus: compound microarray binding of lysate hLAP1 – cell lysate, small-molecule microarray, COS7 lysate, 635/667 nm fluorescence, primary screen (AID 1116). The conditions noted are these: 635 nm fluorescence, higher = more signal.
Chain of Torsin-1A-interacting protein 1 (Homo sapiens) (Q5JTV8 whole entry, looked up): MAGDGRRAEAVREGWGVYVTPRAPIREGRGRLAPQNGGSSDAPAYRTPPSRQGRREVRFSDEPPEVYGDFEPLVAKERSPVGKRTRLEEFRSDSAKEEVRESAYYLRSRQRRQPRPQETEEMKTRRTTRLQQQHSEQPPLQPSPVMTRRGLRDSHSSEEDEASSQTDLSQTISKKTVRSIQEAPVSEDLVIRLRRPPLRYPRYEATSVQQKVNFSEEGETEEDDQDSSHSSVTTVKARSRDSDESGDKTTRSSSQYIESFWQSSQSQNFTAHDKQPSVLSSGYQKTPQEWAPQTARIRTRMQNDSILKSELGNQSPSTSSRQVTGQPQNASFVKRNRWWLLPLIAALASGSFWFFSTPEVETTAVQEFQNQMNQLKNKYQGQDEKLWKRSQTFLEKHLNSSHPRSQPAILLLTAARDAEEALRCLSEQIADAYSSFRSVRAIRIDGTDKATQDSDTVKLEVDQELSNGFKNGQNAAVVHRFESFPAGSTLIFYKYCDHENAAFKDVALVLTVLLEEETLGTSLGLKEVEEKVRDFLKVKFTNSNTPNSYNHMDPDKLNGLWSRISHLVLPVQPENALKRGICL
In assay [10] the target is Alpha-bungarotoxin (Bungarus multicinctus) (UniProt P60615). The experiment in a line: compounds binding labelled alpha-BTX control protein – biochemical, small-molecule microarray, Alexa647 label, 635/667 nm fluorescence, artefact control for SMM control protein annotation, profiling panel (AID 1117). The conditions noted are these: alpha-BTX-A647 binding fluorescence, higher = more signal.
Chain of Alpha-bungarotoxin (Bungarus multicinctus) (P60615 whole entry, looked up): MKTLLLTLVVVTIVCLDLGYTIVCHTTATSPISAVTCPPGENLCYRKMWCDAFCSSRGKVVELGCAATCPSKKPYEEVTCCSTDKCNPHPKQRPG

On to `Cc1ccc(S(=O)(=O)N[C@H]2COC(=O)CC=C[C@@H](C)COC(=O)CC=C[C@@H]2C)cc1`, for which the composite z-score in [1] was -0.572; in assay [3], 0.449; in [4] it was -0.606; in assay [5], -1.24; in assay [6], -0.12; in assay [7], -0.153. Besides, the composite z-score in assay [8] is -0.222; in assay [9], 0.163; in assay [10] it was -0.361. Further, the z-score in assay [2] amounted to 0.391.

Regarding `COC(=O)CC=C[C@@H](C)[C@@H](C=NO[C@H](C)c1cn([C@@H]2COC[C@H]2O)nn1)NS(=O)(=O)c1ccc(C)cc1`, the composite z-score is -0.12 in assay [1]; 0.722 in [3]; -0.0535 in [4]; -0.646 in assay [5]; -0.144 in [6]; -0.237 in assay [7]. The composite z-score is -0.246 in assay [8], 0.0982 in assay [9] and -0.361 in assay [10]. Moreover, the z-score in [2] is -0.483.

As to `COC(=O)[C@H]1O[C@@H](c2c(OC)c(OC)c(C)c(OC)c2OC)[C@H](C)[C@@H](O)[C@H]1C`, the composite z-score in assay [1] is 1.08; in [3], 0.685; in assay [4], -0.112; in assay [5], -0.421; in assay [6], -0.157; in assay [7], -0.0769. The composite z-score is 0.0947 in assay [8], 0.407 in [9] and 0.101 in [10]. Moreover, in assay [2], the z-score came out at 0.155.

As to `CCOC(=O)[C@H](Cc1ccccc1)NC(=O)CCC1CC(OC(=O)NCc2ccc3c(c2)OCO3)CC2(CCCC(COC(=O)NCCC(C)C)O2)O1` (stereo not given in full), the composite z-score is 1.38 in assay [1]; 0.619 in assay [3]; 0.487 in [4]; -0.252 in [5]; 0.0704 in assay [6]; 0.0639 in [7]. For the same molecule, the composite z-score in [8] was -0.19; in assay [9], 0.0293; in assay [10], 0.434. The z-score in assay [2] is -1.01.

In the case of `CO[C@H]1COC(=O)CC=C[C@H](C)[C@@H](OC)COC(=O)[C@@H](C)NC(=O)CC=C[C@@H]1C`, the composite z-score was -2.13 in [1]; 0.962 in [3]; -0.857 in assay [4]; -1.55 in assay [5]; -0.119 in assay [6]; -0.367 in assay [7]. In addition, the composite z-score is -0.274 in assay [8], 0.12 in assay [9] and -0.352 in assay [10]. For the same molecule, the z-score in [2] was -1.42.

Regarding `CC(CCN1CCc2nc(-c3ccccc3)c(-c3ccccc3)cc2C1)=NOC[C@@H](O)[C@H]1O[C@@H]2OC(C)(C)O[C@@H]2[C@H]1O`, the composite z-score in assay [1] was 1.12; in assay [3], 0.642; in assay [4], 0.12; in assay [5] it was -0.233; in assay [6] it was -0.139; in assay [7], -0.0709. The results for the composite z-score in [8], in assay [9] and in assay [10] were -0.353, 0.825 and 0.673, respectively. Also, the z-score in assay [2] is -2.73.

On to `Cc1cc2c(c(=O)o1)[C@@H](O)[C@H]1O[C@H]1C2=O`, for which the composite z-score in assay [1] was -0.0158; in assay [3], 0.384; in assay [4], -0.374; in assay [5], -0.876; in [6], -0.154; in [7] it was -0.243. Further, the composite z-score is -0.265 in assay [8], 0.27 in [9] and 0.56 in [10]. Besides, the z-score in [2] came out at 0.73.

For the molecule `CO[C@H]1COC(=O)CC=C[C@@H](C)[C@H](NS(=O)(=O)c2ccc(C)cc2)COC(=O)CCC[C@@H]1C`, the composite z-score in [1] is 0.106; in assay [3] it was 0.8; in assay [4], -0.789; in assay [5], -1.3; in assay [6], -0.154; in [7], -0.188. Also, the composite z-score is -0.321 in assay [8], 0.784 in assay [9] and 0.493 in [10]. For the same molecule, the z-score in assay [2] was -2.24.

Turning to `CC(CCC(=O)OC[C@H]1O[C@H](C#Cc2ccccc2)C=C[C@@H]1Oc1ccc(C)cc1)=NO[C@H](C)c1cn([C@H](CO)Cc2ccccc2)nn1`, the composite z-score in [1] is 0.53; in assay [3], 0.423; in assay [4] it was 0.0827; in assay [5] it was -0.0351; in assay [6] it was -0.0924; in [7] it was -0.138. Moreover, the composite z-score was 0.0169 in [8], -0.166 in assay [9] and -0.0686 in assay [10]. In assay [2], the z-score was -1.57.

For `C#CCCCON=C1C[C@@H](O)[C@@H](O)[C@@H]2[C@@H]3C(=O)N(c4ccc(F)cc4F)C(=O)[C@@H]3CC[C@@H]12`, the composite z-score was 0.184 in [1]; 0.321 in assay [3]; -0.212 in assay [4]; -0.813 in assay [5]; -0.197 in [6]; -0.179 in [7]. Besides, the composite z-score in assay [8] was found to be 0.14; in assay [9], 0.36; in assay [10], 0.155. Also, in assay [2], the z-score was found to be 0.296.

As for `C=CC[C@@H]1C=C[C@H](ON=C(C)CCC(=O)OC[C@H]2O[C@H](c3ccccc3)C=C[C@@H]2Oc2ccc(OC)cc2)[C@@H](CO)O1`, the composite z-score in assay [1] is -0.0821; in [3], -0.189; in [4] it was -0.725; in assay [5], -0.878; in assay [6] it was -0.152; in assay [7], -0.221. The composite z-score was -0.158 in assay [8], 0.106 in [9] and -0.55 in [10]. Besides, the z-score in [2] was -1.54.

For the molecule `CCOC(=O)[C@H](CC(C)C)NC(=O)CCC1CC(OC(=O)NCCc2ccc(F)cc2)CC2(CCCC(COC(=O)NCCc3ccccc3OC)O2)O1` (stereo not given in full), the composite z-score in assay [1] was 1.29; in assay [3], 0.61; in assay [4] it was 1.57; in [5], 0.535; in assay [6], -0.119; in [7], 0.157. In addition, the composite z-score is -0.0787 in assay [8], 0.793 in assay [9] and 0.493 in [10]. Besides, in assay [2], the z-score was -1.38.
